PubChem BioAssay (Tox21)
Inconclusive results are not listed. Entries that show only a call come without a potency. Active and inactive are the calls of the source. Calls follow the shape of the dose curve; as a rule, active = well fitted activation curve with a large enough effect in the repeat runs; inconclusive = weak or mixed curves; inactive = flat fitted curve, though single readings scatter.

The compounds below were run against Nuclear receptor subfamily 1 group I member 2 (Homo sapiens) (UniProt O75469) (assay: Human pregnane X receptor (PXR) activation by small molecules, qHTS assay (AID 1346985; also: nearly all actives have a fitted effect of over 40% in size)). Conditions: DPX-2 HepG2 CYP3A4-luciferase, 24 h; series mostly up to 38.3 µM.
Summary of the method: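 DPX-2 cells (HepG2 co-transfected with a PXR response element and a CYP3A4-promoter luciferase construct) were seeded at 2,000 per well, rested 5 hr at 37C, then exposed to DMSO-dissolved compounds for 24 hr. Activation was read as luciferase luminescence.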

SMILES	Potency
C[C@H](O)CN(C)C	inactive
Cc1cc(-c2ccc(N=Nc3ccc4c(S(=O)(=O)O)cc(S(=O)(=O)O)c(N)c4c3O)c(C)c2)ccc1N=Nc1ccc2c(S(=O)(=O)O)cc(S(=O)(=O)O)c(N)c2c1O	inactive
CCOC(=O)[C@H](CCc1ccccc1)N[C@@H](C)C(=O)N1[C@H](C(=O)O)C[C@H]2CCCC[C@@H]21	inactive
C[S+](C)CCC(N)C(=O)O (stereo not drawn)	inactive
N[C@H](C(=O)O)[C@@H]1CC(Cl)=NO1	inactive
C[N+]1(CCCCC[N+]2(C)CCCC2)CCCC1	inactive
CC1(C)CCC(NC(=O)[C@@H](N)CCC(=O)O)CC1	inactive
OCC1(CO)COC(C(Cl)(Cl)Cl)OC1	inactive
